These results are taken from PubChem BioAssay AID463173 (ICCB-Longwood Screening Facility, Harvard Medical School, 2010).

Structures are written as SMILES. About 4,300 (8.3%) of roughly 52,000 compounds were called active. The sample holds actives, similar compounds and a random draw of the others, so the mix is not that of the screen. No stated cut-off is given here; in the data, active means survival mostly below about 52% (no sharp cut-off); inactive means mostly above about 56%.

For the assay, the system named is DeltatarO mutant. In words: growth inhibition of S. aureus wild type versus tarO mutant, primary screen, teichoic acid synthesis inhibitors, RN4220, OD600 (AID 463173). The conditions noted are these: OD600, 18 h, active compounds read low, screened at 18.75 µg/mL (by protocol).
Take `Cc1ccc(CNC(=O)Nc2cc(C(=O)NCc3ccc(C(C)C)cc3)ccc2N2CCCC2)cc1`: the survival was 79% (inactive). As for `COc1ccc(Cl)cc1NC(=O)CCS(=O)(=O)c1cccc2nonc12`, the survival is 146% (inactive). Take `CC(=O)c1ccc(NC(=O)CSc2cn(CC(=O)N3CCCCC3)c3ccccc23)cc1`: the survival is 63% (inactive).

In the case of `Cn1c(=O)n(C)c2cc(CNCc3ccc(F)cc3)ccc21`, the survival is 92% (inactive).

Consider `O=C(NCc1ccccc1Cl)C1CCCN(c2nc3ccccc3n3cccc23)C1` (stereo not given), for which the survival is 46% (active).

`CC(=O)Nc1ccc(C2Sc3ccccc3NC3=C2C(=O)c2ccccc23)cc1` (stereo not given): the survival was 116% (inactive). The same measure for `COc1ccc(NS(=O)(=O)c2ccc(N3CCCCS3(=O)=O)cc2)cc1Cl`: 71% (inactive); for `COc1ccc2c(c1)-c1nc(NC(=O)c3ccccc3F)sc1CC2`: 2% (active); for `CCOC(=O)C1CCCN(S(=O)(=O)c2ccc(N3CCCCS3(=O)=O)cc2)C1` (stereo not given): 55% (inactive).

Regarding `COc1ccc(NC(=O)c2[nH]nc3c2CSc2ccccc2-3)c(OC)c1`, the survival is 49% (inactive). The value for `Cc1ccc2occ(CC(=O)Nc3ccc(S(=O)(=O)N4CCCC(C)C4)cc3)c2c1` (stereo not given) was 58% (inactive); that for `O=C(NCc1ccco1)c1ccc2c(c1)N(Cc1ccc(Cl)cc1)C(=O)c1ccccc1S2` was 71% (inactive).

As for `COc1cc(/C=C/c2nc(C#N)c(NCCc3ccccc3)o2)cc(OC)c1OC`, the survival is 49% (inactive). The value for `Cc1cc(N(C)Cc2ccccc2)n2nc(-c3ccc(C(C)(C)C)cc3)nc2n1` was 39% (active); that for `O=S(=O)(Nc1nc2n(n1)C(c1ccc(F)cc1)C=C(c1ccccc1)N2)c1ccc(Cl)cc1` (stereo not given) was 10% (active). Regarding `COc1cccc(CN2C(=O)C3(SCC(=O)N3c3ccc(C)c(Cl)c3)c3ccccc32)c1` (stereo not given), the survival is 52% (active). For `CC(=O)ONC(=Nc1ccccc1C)c1nonc1N`, the survival was 101% (inactive).

As for `COc1ccc(CNC(=O)CCn2nc(C)c3c(C)n(-c4ccccc4)nc3c2=O)cc1OC`, the survival is 0% (active). In the case of `CCn1cc(C(=O)NCc2ccccc2Cl)c(=O)c2cc(S(=O)(=O)N3CCOCC3)ccc21`, the survival is 75% (inactive). On to `Cc1cccc(N2CCN(C(=O)C3CCN(Cc4nc(-c5ccc(Cl)cc5)oc4C)CC3)CC2)c1C`, for which the survival is 60% (inactive). As for `Cc1sc2c(c1C)c(=O)n(Cc1ccccc1)c(=O)n2Cc1ccc(F)cc1`, the survival is 109% (inactive). Turning to `CCOC(=O)c1c(NC(=O)c2ccc(S(=O)(=O)N(CCOC)CCOC)cc2)sc2c1CC(C)(C)NC2(C)C`, the survival was 78% (inactive). Consider `c1ccc(Oc2ccc(N=NN3CCCCC3)cc2)cc1`, for which the survival is 74% (inactive). Consider `Cn1ccc2cc(S(=O)(=O)N3CCC(C(=O)NCCc4ccccc4)CC3)ccc21`, for which the survival is 89% (inactive). Consider `CC(C)Oc1ccc(CNC(=O)c2ccc(NC(=O)N3CCSc4ncccc43)cc2)cc1`, for which the survival was 6% (active). In the case of `Cc1cc(C(=O)OC(C)C)ccc1-c1ccc(C=C(C#N)C#N)o1`, the survival was 104% (inactive). With `COc1ccc(-c2onc(C)c2C)cc1S(=O)(=O)N1CCN(c2cc(C)ccc2C)CC1`, the survival was 81% (inactive). In the case of `O=C(CC1Nc2cccc3cccc(c23)NC1=O)Nc1ccc(F)cc1` (stereo not given), the survival was 111% (inactive). The same measure for `Cc1nn(Cc2ccc(Cl)c(Cl)c2)c(C)c1NC(=O)c1noc2c1CCc1ccccc1-2`: 46% (active); for `O=C(CCn1c(=O)c2cccn2c2ccc(F)cc21)NCc1ccccc1F`: 45% (active). With `CS(=O)(=O)N(CC(=O)O)c1ccc(Cl)cc1`, the survival was 105% (inactive). As to `Cc1ccc2oc(-c3ccc(Cl)c(NC(=O)c4ccc(-c5ccccc5[N+](=O)[O-])o4)c3)nc2c1`, the survival was 74% (inactive).

For `CCSc1ncc(Cl)c(C(=O)Nc2c(C(=O)c3ccccc3)oc3ccccc23)n1`, the survival is 79% (inactive). The same measure for `CCC(CC)C(=O)N1c2ccccc2C(C)(c2ccccc2)CC1(C)C` (stereo not given): -5% (active); for `CCC(=O)NC(c1ccccc1OC)c1cc(Cl)c2cccnc2c1O` (stereo not given): 68% (inactive).

On to `Cc1cc(Nc2ccccc2C)c2cccc(C)c2n1`, for which the survival was 62% (inactive). The same measure for `CC(C)(C)NC(=O)C1CCN(c2nc3ccccc3nc2C(F)(F)F)CC1`: 63% (inactive); for `CCc1cccc(NC(=O)C2CCC(CNS(=O)(=O)c3ccc(Br)s3)CC2)c1` (stereo not given): 79% (inactive); for `COC(=O)c1ccc(Nc2nc(-c3ccccc3Cl)nc3ccccc23)cc1`: 21% (active).

In the case of `COc1ccc(-c2noc(N3CCN(c4cccc(C)c4C)CC3)n2)cc1OC`, the survival was 94% (inactive). `CCC(Oc1ccccc1)C(=O)Nc1ccc2oc(-c3ccc(OC)cc3)nc2c1` (stereo not given): the survival is 111% (inactive).

Take `Cc1nnc(N2CCN(C(=O)NC(C)C)CC2)c2nn(-c3ccccc3)c(C)c12`: the survival is 72% (inactive). For the molecule `CCC(O)c1nc2ccccc2n1CCOc1cc(C)cc(C)c1` (stereo not given), the survival is 100% (inactive).

Consider `CC1=C(c2ccc(C)c(C)c2)S(=O)(=O)N=C1N1CCC(C(=O)NC(C)c2ccccc2)CC1` (stereo not given), for which the survival was 84% (inactive). The value for `CCOc1ccc(-c2cc(-c3nc(-c4cc(OC)c(OC)c(OC)c4)no3)[nH]n2)cc1Cl` was 96% (inactive); that for `O=C(NCc1ccc(F)cc1)c1ccc2c(c1)N(Cc1ccc(F)cc1Cl)C(=O)CS2` was 57% (inactive); that for `COc1ccc(Cl)cc1S(=O)(=O)Nc1cccc(-c2ccc(N3CCOCC3)nn2)c1` was 97% (inactive).

Turning to `O=C(Cc1ccccc1)N(Cc1cccnc1)c1nc2ccc(F)cc2s1`, the survival is 86% (inactive). The value for `COc1ccc(-c2nc(C)c(CCNC(=O)C(=O)Nc3ccccc3OC)s2)cc1` was 89% (inactive). For `COc1ccc(Cl)cc1NC(=O)c1ccc2c(c1)CCN2S(C)(=O)=O`, the survival was 81% (inactive). As for `COc1ccccc1CCNC(=O)C(=O)NCC(c1cccs1)S(=O)(=O)c1ccccc1` (stereo not given), the survival was 82% (inactive). The value for `CCC1CN(C(=O)N2CCC(C(=O)NCc3ccc(N(C)C)cc3)CC2)c2ccccc2O1` (stereo not given) was 73% (inactive). The value for `Cc1ccc(CCNc2ncnc3onc(-c4ccc(F)cc4)c23)cc1` was 83% (inactive); that for `CC(C)CCNC(=O)CN1C(=O)CSc2ccc(S(=O)(=O)N3CCC(C)CC3)cc21` was 72% (inactive). The same measure for `Cc1ccc(Cn2c(SCC(=O)C(C)(C)C)nc3ccsc3c2=O)cc1`: 77% (inactive); for `CCOC(=O)c1c(NC(=O)c2cc(C(C)C)on2)sc(C)c1C`: 49% (inactive); for `CC(C)S(=O)(=O)c1oc(-c2ccc(F)cc2)nc1S(=O)(=O)c1ccccc1`: 33% (active). As to `CCCCCn1c(CCCNC(=O)c2cccc(C)c2)nc2ccccc21`, the survival was 51% (inactive). The value for `COc1ccc(CCNC(=O)c2c(C)nn(-c3ccc(F)cc3)c2-n2cccc2)cc1OC` was 74% (inactive); that for `COc1ccccc1/C=C/c1nc(C#N)c(NCCc2ccccc2)o1` was 71% (inactive).

With `CCC1=Nc2cc(C(=O)NC3CCC(C)CC3)ccc2Sc2ccc(C)cc21` (stereo not given), the survival is 39% (active). The value for `CCN1CCN(CCCNC(=O)c2ccc3c(c2)sc2nc(-c4ccc(OC)cc4)cn23)CC1` was 72% (inactive); that for `CCN(CC)S(=O)(=O)c1ccc2nc(NC(=O)c3ccc(Br)o3)sc2c1` was 87% (inactive); that for `O=C(Nc1ccccc1C(=O)OCc1cc(=O)n2ccsc2n1)c1ccccc1Cl` was 60% (inactive).

For `CCOC(=O)c1cnc2c(Cl)c(Cl)ccc2c1NCCN1CCOCC1`, the survival is 42% (active).

As to `CC(=O)Nc1ccc(NC(=O)CC(C)n2ccc(C)n2)cc1` (stereo not given), the survival was 52% (active).

As for `CCCOc1cccc(C2c3c(oc4ccc(F)cc4c3=O)C(=O)N2CCc2ccc(OC)cc2)c1` (stereo not given), the survival was 92% (inactive). As to `CCC(C)S(=O)(=O)c1oc(-c2ccc(F)cc2)nc1S(=O)(=O)c1ccc(F)cc1` (stereo not given), the survival was 41% (active). The same measure for `Cc1cc(OC(=O)c2cccs2)cc(OC(=O)c2cccs2)c1`: 99% (inactive). With `COc1ccc2nc(NC(=O)c3cc(=O)c4cc(C)cc(C)c4o3)sc2c1`, the survival was 69% (inactive). As for `Cc1nc2cc(-c3ccccc3)nn2c(C)c1CCC(=O)Nc1ccc(F)cc1F`, the survival was 61% (inactive). As to `Cc1ccc(C(=O)Nc2ccccc2)cc1S(=O)(=O)Nc1ccccc1`, the survival was 46% (active). Take `Cc1cccc(NC(=O)CC2Nc3cccc4cccc(c34)NC2=O)c1` (stereo not given): the survival was 64% (inactive). The same measure for `COC(=O)C1(CO)NC(c2ccccc2F)C2C(=O)N(c3ccccc3)C(=O)C21` (stereo not given): 86% (inactive); for `CCN(CC)CCCNC(=O)Cn1nc(N2CCN(c3ccccc3OC)CC2)ccc1=O`: 75% (inactive). The same measure for `O=C(Cn1c(=O)c2cccn2c2ccccc21)NCCc1ccccc1`: 62% (inactive); for `COc1ccc(NC(=O)Cn2c(CCC(=O)O)ccc2-c2ccccc2)cc1Cl`: 61% (inactive). In the case of `Cc1ccc(OCCCC(=O)Nc2sc3c(c2C(N)=O)CCC(C)C3)cc1` (stereo not given), the survival is 159% (inactive).

On to `CCCCc1c(C(=O)O)cccc1C(=O)O`, for which the survival is 103% (inactive). The same measure for `COc1ccc(NC(=O)CSc2nc(-c3ccc(OC)cc3)[nH]c2-c2ccc(OC)cc2)cc1`: 71% (inactive); for `Cc1cccc(C(=O)Nc2nnc(S(=O)(=O)N(C)c3ccccc3C)s2)c1`: 32% (active).

On to `CCCC(=O)NC(C)c1nc2ccccc2n1Cc1ccccc1` (stereo not given), for which the survival is 101% (inactive). For `Cc1c(CCNC(=O)c2c(F)cccc2F)sc2nc(-c3ccc(F)cc3)nn12`, the survival was 117% (inactive).

Take `COC(=O)C(NC(=O)CCc1c(C)nc2c(-c3ccccc3)c(C)nn2c1C)C(C)C` (stereo not given): the survival is 109% (inactive). The value for `Cc1ccccc1C(=O)Nc1ccc(OCc2cc(=O)n3ccccc3n2)cc1` was 54% (inactive). Take `O=C(Cn1ncc2ccsc2c1=O)N1CCN(c2ccc(Cl)cc2)CC1`: the survival was 78% (inactive). The value for `CC1CCN(S(=O)(=O)c2ccc3c(c2)oc(=O)n3CC(=O)NCc2ccc(F)cc2)CC1` was 111% (inactive); that for `O=C(NCCc1ccccc1)c1ccc(CSc2nc3ccncc3n2Cc2ccccc2)cc1` was 73% (inactive). The same measure for `COc1ccc(CNC(=O)C(C)n2ccc3cc(S(=O)(=O)N4CCCC4)ccc32)cc1OC` (stereo not given): 85% (inactive); for `CCSc1nnc(NC(=O)c2cc(=O)c3cc(C)ccc3o2)s1`: 86% (inactive); for `COc1ccccc1NC(=O)C1=C(C)Nc2nc(SCc3cc(C)ccc3C)nn2C1c1ccccc1` (stereo not given): 116% (inactive). The same measure for `COc1cccc(-c2nc(S(=O)(=O)c3ccccc3)c(N3CCC(C)CC3)o2)c1`: 50% (inactive); for `CCCSc1nnc2n(-c3cccc(C)c3)c(=O)c3c4c(sc3n12)CCCC4`: 5% (active); for `COc1cccc(-c2cn3c(n2)sc2cc(C(=O)NCCc4ccc(OC)c(OC)c4)ccc23)c1`: 49% (inactive). For the molecule `CCOc1cc(C(=O)NCc2nc(-c3cccc(C)c3)no2)cc(OCC)c1OCC`, the survival was 70% (inactive).
